Bioassay records as filed in PubChem.
Shiga inhibitor: Shiga toxin inhibition | Vero cells, Shiga toxin protein synthesis inhibition reporter | inhibition, % at 38.7 µM | hit rate 9.2% among 290,000 | AID 2315; in the data active means inhibition mostly above about 28%, no sharp cut-off; inactive means mostly below about 43%; further: 0% is about no effect
Cycloheximide cs: counter-screen hit for Shiga toxin inhibitors, cycloheximide. max response, %. AID 2314. hit rate 12% among 300,000. cell reporter, cycloheximide protein synthesis inhibition counterscreen; in the data active means max response mostly above about 13%, no sharp cut-off; inactive means mostly below about 14%; further: read at 38.3 µM for the half of the compounds with a filed dose; 0% is about no effect
Pf growth 96h: P. falciparum growth inhibition at 96 hours. P. falciparum luciferase reporter growth, 96 h. Potency, µM (doses to about 28.7 µM), inactives show at the highest dose activity change, negative = inhibition, usual class: inhibitors. hit rate 6.9% among 320,000; further: potency means the concentration at half of the fitted maximal effect; on the % scale 0 is the no-effect control and ±100 the full control effect
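P. falciparum expressing integrated firefly luciferase grown in erythrocytes (2% hematocrit, 0.05% parasitemia final) with compounds for 96 hours at 37 C, 5% CO2. Growth inhibition read as loss of luminescence after adding luciferase detection reagent.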
Pf growth 48h: P. falciparum growth inhibition at 48 hours (one generation) | hit rate 5.9% among 310,000 | AID 504832 | P. falciparum luciferase growth in erythrocytes, 48 h | Potency, µM (doses to about 28.7 µM), without a hit: top-dose activity change, negative = inhibition, most hits filed as inhibitors; further: potency means the concentration at half of the fitted maximal effect; on the % scale 0 is the no-effect control and ±100 the full control effect
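A one-generation exposure of luciferase-tagged malaria parasites in RPMI 1640/Albumax erythrocyte culture, 37 C and 5% CO2. Inhibition is inferred from decreased luminescence after adding detection reagent.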
Starred values were filed as active, the others as inactive; i = inactive; ? = inconclusive; . = not tested or not shown; [ ] = dose if it differs, or a comment. A selection: hits, their analogues and other compounds. The true share with any hit is near 21%. Unless noted, the call rests on the fitted dose curve; in most records, active means well fitted inhibition curve with a large enough effect; inconclusive means small, poorly fitted or top-dose-only effect, or another doubt; inactive means no such curve, though single readings can be large or run the other way.

SMILES | Shiga inhibitor | Cycloheximide cs | Pf growth 96h | Pf growth 48h
CC(=O)n1c2ccccc2c2nc3ccccc3nc21 | . | 26* | 2.6µM* | 44%
COc1ccc(Cl)cc1S(=O)(=O)N1CCN(C(=O)c2cc(OC)c(OC)c(OC)c2)CC1 | -11 | -2 | 12µM* | ?
CCOC(=O)c1sc2ncn(CC(=O)Nc3cc(C)on3)c(=O)c2c1C | . | . | 7% | 1%
COc1cc(NC(=O)Cc2ccccc2)ccc1NC(=O)c1ccccc1 | -3 | 1 | 10µM* | 12%
COc1ccc(C(=O)OCC(=O)Nc2ccc(OC)c(S(=O)(=O)N3CCCCC3)c2)cc1[N+](=O)[O-] | . | . | 7% | -21%
Cc1ccc(NC(=O)c2cc(N3C(=O)C=CC3=O)ccc2N2CCOCC2)cc1Cl | -9 | -6 | 9% | 9%
O=S(=O)(c1ccc(NC(=S)NN=C2CCCCC2)cc1)N1CCOCC1 | 14 | -1 | ? | -15%
CCOC(=O)c1[nH]c(CN2CCN(c3ccc(OC)cc3)CC2)c(C(=O)OCC)c1C | 5 | -2 | 6.6µM* | 9.3µM*
Cc1ccc(S(=O)(=O)N2CCOCC2)cc1C(=O)Nc1ccncc1 | . | . | -19% | -9%
O=C(COC(=O)C1CCN(c2ccc(C(F)(F)F)cn2)CC1)NCc1cccc(Cl)c1 | . | . | -2% | ?
Cc1cccc(/C=N/Nc2nncc3ccccc23)c1 | 47* | 24* | 458% | 288%
CCCNC(C)C(=O)Nc1c(C)csc1C(=O)OC (stereo not drawn) | . | . | 3% | 4%
Cc1cc(C(=O)COC(=O)c2n[nH]c3ccccc23)c(C)n1CC1CCCO1 (stereo not drawn) | 44 | 38* | i | 335%
Cc1ccc(CSc2nnc(C(F)(F)F)n2Cc2ccc(F)cc2)cc1 | 21 | 16* | 72% | -3%
C#CCOC(=O)C[N+](C)(C)CC#Cc1ccccc1 | -2 | -3 | ? | 3%
O=C(Nc1nnc(-c2ccccc2F)s1)c1cccnc1 | 45* | 23* | -159%[5.75 µM] | 14%
CC(C(=O)N1CCc2ccccc21)N(C)CC(=O)Nc1ccccc1Cl (stereo not drawn) | . | . | 17µM* | ?
C/C(=N\Nc1nncc2ccccc12)c1cccc(OC(F)F)c1 | 65* | 20* | 288% | 140%
COc1cc2nc3c4ccccc4n(CC#N)c3nc2cc1OC | 15 | -3 | 23% | 8%
O=C(Oc1c(CN2CCOCC2)cc(Cl)c2cccnc12)c1ccccc1Br | 6 | 2 | 10µM* | 1.9µM*
Nc1nc(=S)c2[nH]cnc2[nH]1 | . | . | ? | 8.3µM*
CCOC(=O)CNC(=O)CSc1nnc(NC(=O)c2ccc3c(c2)OCO3)s1 | 22* | 12* | 104% | ?
CN(C)c1ccc(/C=N/NC(=O)C2CC2c2ccccc2)cc1 (stereo not drawn) | 6 | 11 | 13% | -9%
O=C(CNC(=O)c1ccc(Br)o1)NNC(=O)COc1ccccc1Cl | . | . | 24% | -16%
Cc1cc(N)n(-c2nc(-c3cccnc3)nc3ccccc23)n1 | 64* | 33* | 336% | ?
SMILES | Shiga inhibitor | Cycloheximide cs | Pf growth 96h | Pf growth 48h
c1ccc(C2Nc3ccccc3-c3nc4ccccc4n32)cc1 (stereo not drawn) | 57 | 31* | . | ?
COc1c(F)c(F)c(C(=O)Nc2ccccc2N2CCN(C(=O)C(C)C)CC2)c(F)c1F | -16 | 5 | 57% | 0.93µM*
CCN(CC(=O)Nc1ccccc1OC)C(=O)CSCc1ccc(C)cc1 | . | . | -29% | -10%
C=CCN(C(=O)CNC(=O)c1ccco1)C(C(=O)NC1CCCC1)c1ccc(OC)cc1 (stereo not drawn) | -6 | -1 | -2% | -6%
Cc1c(C2=CCN(S(=O)(=O)c3cccc(Cl)c3)CC2)c2ccccc2n1CC(=O)N1CCCC1 | 20 | 6 | . | .
O=C(CCCn1cncn1)N1CCCC(N2CCN(c3ccccc3F)CC2)C1 (stereo not drawn) | -10 | 7 | -100% | 0%
O=C(CNC(=O)c1ccccc1Cl)NCC(c1cccs1)N1CCOCC1 (stereo not drawn) | . | . | -19% | 25%
CC(=O)Nc1ccc(/C=C/c2noc(-c3ccccc3O)n2)cc1 | 54* | 21 | 109% | 91%
COc1cccc(OC)c1C(=O)Nn1c(-c2cccc(C)c2)nc2ccccc2c1=O | -5 | -8 | ? | -22%
Cn1ncc([N+](=O)[O-])c1C(=O)N1CCCCCC1 | -3 | 1 | ? | 4%
COc1ccc(C2c3cc(OC)c(OC)cc3CCN2C(=O)c2ccccc2)cc1OC (stereo not drawn) | 3 | -1 | 2.1µM* | ?
CCOC(=O)N1CCN(Cc2cc(Cl)c3cccnc3c2O)CC1 | 29 | 6 | 23% | 2.6µM*
Oc1ccc(/C=C/c2ccc3cccc(O)c3n2)cc1Br | 68* | 50* | ? | .
Cc1ccc(S(=O)(=O)N2[C@@H](c3ccc(Cl)cc3)C(C(=O)O)=CC[C@H]2c2cccs2)cc1 | . | . | 38% | ?
COc1ccc(S(=O)(=O)N2CC(C)N(C(=O)N3CCOCC3)C2)cc1 (stereo not drawn) | -2 | -2 | -1% | 17%
CCOC(=O)c1ccc(N2C(=O)CC(C)(CC)CC2=O)cc1 | -6 | -4 | 39% | ?
Cc1nc(CNS(=O)(=O)c2ccc(F)cc2)cs1 | -6 | 2 | -21% | 15%
Cc1cccc(N(CC(=O)NC2CCCCC2)C(=O)CCC(=O)Nc2nccs2)c1 | 4 | 1 | -1% | ?
Cc1nn(C)c(C)c1-c1cccc2c1CCC(N(C)C)C2 (stereo not drawn) | 14 | -1 | . | .
C=CCN1C(=O)c2ccccc2Sc2ccc(C(=O)N3CCN(C)CC3)cc21 | -4 | 1 | 9.3µM* | ?
CCOC(=O)C1(CCOc2ccccc2)CCN(Cc2cccc(-n3cccn3)c2)CC1 | 1 | -5 | 10µM* | ?
CCc1cccc2c3c([nH]c12)[C@@](CC)(CC(=O)O)OCC3 | . | . | -8% | 11%
COc1cccc(C(=O)Nc2cccc(-c3ccccc3)c2)c1 | 78* | 42* | 58% | 25%
C/C(=N\Nc1nncc2ccccc12)c1ccc(O)cc1 | 54* | 28* | 232% | 167%
Cc1ccccc1Nc1nc(N)nc(CSc2nnc(C)n2C)n1 | -3 | 6 | 14% | 0%
SMILES | Shiga inhibitor | Cycloheximide cs | Pf growth 96h | Pf growth 48h
Cc1ccc(OCCn2c(=O)cnc3ccccc32)cc1 | 12 | 6 | ? | ?
Cc1ccc(CNC(=O)CSCc2ccccc2F)cc1 | 55 | 39* | ? | 110%
CCN(CC)CCNC(=O)c1cc(S(=O)(=O)N2CCc3ccccc32)cn1C | 5 | -2 | 11% | -10%
O=C(Nc1ccc(-c2cnco2)cc1)c1ccc(F)cc1F | 35* | 34* | 186% | 0%
C=C(C)C1CC=C(C)/C(=N/NC(=O)c2cccc([N+](=O)[O-])c2)C1 (stereo not drawn) | 15 | 3 | 10% | 23%
Cc1ccc(S(=O)(=O)N2CCOCC2)cc1C(=O)NCc1cccnc1 | 11 | -2 | . | 12%
COc1ccc(-c2nc3ccccc3c(=O)n2CCOc2c(C)cccc2C)cc1 | 13 | -2 | -78% | 12µM*
Nc1ccc(/C=C/c2ccc3ncccc3c2)cc1 | 85* | 38* | -57% | 133%
